Inconclusive results are not listed. The source made the active and inactive calls. Unless noted, calls come from the whole dose curve.
How the values were obtained:
[1] = Cell Viability - BJ (AID 421); conditions: BJ fibroblast viability, qHTS;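 note: potency is the fitted concentration of half-maximal effect; cells exposed to compound for 40 hours at 37 °C before readout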
Outline: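 Quantitative HTS: ATP depletion in BJ cells after 40 hr compound exposure in complete culture medium, detected with CellTiter-Glo; AC50 from standard Hill fits.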

[2] = Cell Viability - Jurkat (AID 426;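 active = dose-dependent loss of cell ATP signal giving a full or clear fitted curve, ranked by lower potency value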;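 note: potency is the fitted concentration of half-maximal effect; cells exposed to compound for 40 hours at 37 °C before ATP read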); conditions: qHTS
Outline: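 Cells of the human T-cell leukemia line Jurkat (E6-1) are seeded at 5000 per well, treated with compound across a concentration range for 40 hours at 37 °C, then lysed with CellTiter-Glo; luminescence reports ATP.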

[3] = Cell Viability - Hek293 (AID 427;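 active = compounds whose dose-response curve shows a full or clear partial loss of cell viability, called from curve shape rather than a numeric limit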;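 note: potency is the fitted concentration of half-maximal effect; cells exposed to compound for 40 hours at 37 °C before reading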); conditions: qHTS
Outline: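 AC50 values derive from Hill-modelled concentration-response of ATP-based luminescence, normalized between DMSO-only and 100 uM tamoxifen controls. Cells were exposed in complete culture medium for 40 hr at 37 °C before detection.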

[4] = Cell Viability - HepG2 (AID 433); conditions: qHTS;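 note: potency is the fitted concentration of half-maximal effect; potency for ATP loss meaning cytotoxicity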
Outline: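 Cytotoxicity is scored as loss of intracellular ATP in HepG2 cells exposed to compounds for 40 h. Concentration-response curves, normalized to DMSO and 100 uM tamoxifen, give AC50 values.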

[5] = Cell Viability - MRC5 (AID 434); conditions: MRC5 lung fibroblast viability, qHTS;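 note: potency is the fitted concentration of half-maximal effect; potency reflects cytotoxicity seen as loss of intracellular ATP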
Outline: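 ATP luminescence read-out (CellTiter-Glo, 20 min RT) after 40 hr, 37 °C compound exposure of 1500 MRC5 cells/well. Data normalized to DMSO (basal) and 100 uM tamoxifen (100% inhibition); AC50 from standard Hill equation.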

[6] = Cell Viability - SK-N-SH (AID 435); conditions: SK-N-SH neuroblastoma cell viability qHTS;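 note: potency is the fitted concentration of half-maximal effect; compound exposure lasted 40 h at 37 °C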
Outline: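 Cells seeded at 1500 per well and incubated 5 hr at 37 °C. Compound added, then 40 hr at 37 °C. CellTiter-Glo added, 20 min at room temperature, luminescence read.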

[7] = biological target: Mitogen-activated protein kinase 10 (Mus musculus) (UniProt Q61831); assay: JNK3 AlphaScreen Assay (AID 530; active = well fitted curve in either direction with a large enough effect, not every such curve was filed as active;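 note: kinase came from lysate of stimulated human HepG2 cells; signal reports phosphorylation of biotinylated GST-cJun 1-79 at Ser73 with 10 µM ATP; % is set by controls: 0 for no effect and ±100 for the full control effect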); conditions: JNK3 lysate, c-Jun phosphorylation; series mostly up to 57.1 µM
Outline: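 Activity was read by AlphaScreen after JNK3-containing HepG2 lysate (cytokine pre-activated) phosphorylated biotinylated GST-cJun with 10 uM ATP at room temperature. Phospho-Ser73 cJun antibody with Protein-A acceptor beads provided detection.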

[8] = Cell Viability - N2a (AID 540; active = well fitted curve in the direction sought with a large enough effect; an effect the other way counts as inactive or inconclusive;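 note: cells exposed to compound for 40 h at 37 °C; plate controls were DMSO alone for no effect and tamoxifen control for full effect; nearly all actives have a fitted effect of over 45% in size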); conditions: N2a mouse neuroblastoma cell viability; activity change, negative = cytotoxicity: at 92.2 µM (top of the series)
Outline: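 Cytotoxicity was scored as loss of cellular ATP in N2a cells, a mouse neuroblastoma line. Compounds are applied in a qHTS concentration series for 40 hr at 37 °C.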

[9] = Cell Viability - NIH 3T3 (AID 541; active = well fitted curve in the direction sought with a large enough effect; an effect the other way counts as inactive or inconclusive;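 note: plate controls were DMSO alone for no effect and tamoxifen positive control for full effect; nearly all actives have a fitted effect of over 25% in size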); conditions: NIH 3T3 cell viability, qHTS; activity change, negative = cytotoxicity: at 92.2 µM (top of the series)
Outline: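 Cells seeded at 1000/well, rested 5 hr at 37 °C, then dosed and incubated 40 hr at 37 °C. CellTiter-Glo added, 20 min room temperature, luminescence read. AC50 by Hill fit.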

[10] = Cell Viability - HUV-EC-C (AID 542; active = well fitted curve in the direction sought with a large enough effect; an effect the other way counts as inactive or inconclusive; note: % is set by controls: 0 for no effect and ±100 for the full control effect; nearly all actives have a fitted effect of over 35% in size); conditions: HUV-EC-C endothelial cell viability, qHTS; series mostly up to 92.2 µM
Outline: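 Cells were seeded at 1000 per well and incubated 5 hr at 37 °C before compound addition. After 40 hr at 37 °C, CellTiter-Glo reagent was added for 20 min and luminescence read. AC50 values came from Hill-equation modelling.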

CCCCCCCCCCCCC1CO1 (centres undefined)
inactive: Potency [1] > 92 µM | Potency [2] > 92 µM | Potency [3] > 92 µM | Potency [4] > 92 µM | Potency [5] > 92 µM | Potency [6] > 92 µM | outcome [7] | activity change, negative = cytotoxicity [8] 6.57% | Potency [9]

Nc1cccc(N)c1
inactive: Potency [1] > 92 µM | Potency [2] > 92 µM | Potency [3] > 92 µM | Potency [4] > 92 µM | Potency [5] > 92 µM | Potency [6] > 92 µM | outcome [7] | activity change, negative = cytotoxicity [8] -0.534% | Potency [9]

Oc1c(Cl)ccc(Cl)c1Cl
inactive: Potency [1] > 92 µM | Potency [2] > 92 µM | Potency [3] > 92 µM | Potency [4] > 92 µM | Potency [5] > 92 µM | Potency [6] > 92 µM | outcome [7] | activity change, negative = cytotoxicity [8] -9.1% | Potency [9]

BrC(Br)C(Br)Br
inactive: Potency [1] > 92 µM | Potency [2] > 92 µM | Potency [3] > 92 µM | Potency [4] > 92 µM | Potency [5] > 92 µM | Potency [6] > 92 µM | outcome [7] | activity change, negative = cytotoxicity [8] 7.56% | Potency [9]

NC(=S)NNC(N)=S
inactive: Potency [1] > 92 µM | Potency [2] > 92 µM | Potency [3] > 92 µM | Potency [4] > 92 µM | Potency [5] > 92 µM | Potency [6] > 92 µM | outcome [7] | activity change, negative = cytotoxicity [8] 4.33% | Potency [9] | Potency [10]

C=Cc1ccc(C=C)cc1
inactive: Potency [1] > 92 µM | Potency [2] > 92 µM | Potency [3] > 92 µM | Potency [4] > 92 µM | Potency [5] > 92 µM | Potency [6] > 92 µM | outcome [7] | activity change, negative = cytotoxicity [8] -7.69% | Potency [9] | Potency [10]

C=C(C)C(=O)OCC(C)O (centres undefined)
inactive: Potency [1] > 92 µM | Potency [2] > 92 µM | Potency [3] > 92 µM | Potency [4] > 92 µM | Potency [5] > 92 µM | Potency [6] > 92 µM | outcome [7] | activity change, negative = cytotoxicity [8] 6.96% | Potency [9]

CCCCCNCCCCC
inactive: Potency [1] > 92 µM | Potency [2] > 92 µM | Potency [3] > 92 µM | Potency [4] > 92 µM | Potency [5] > 92 µM | Potency [6] > 92 µM | outcome [7] | activity change, negative = cytotoxicity [8] 0.97% | Potency [9]

NC(=O)c1ccccc1[N+](=O)[O-]
inactive: Potency [1] > 92 µM | Potency [2] > 92 µM | Potency [3] > 92 µM | Potency [4] > 92 µM | Potency [5] > 92 µM | Potency [6] > 92 µM | outcome [7] | activity change, negative = cytotoxicity [8] -5.05% | Potency [9]

COC(=O)CCC(=O)OC
inactive: Potency [1] > 92 µM | Potency [2] > 92 µM | Potency [3] > 92 µM | Potency [4] > 92 µM | Potency [5] > 92 µM | Potency [6] > 92 µM | outcome [7] | activity change, negative = cytotoxicity [8] -1.63% | Potency [9]

CCC(O)C(C)(C)C (centres undefined)
inactive: Potency [1] > 92 µM | Potency [2] > 92 µM | Potency [3] > 92 µM | Potency [4] > 92 µM | Potency [5] > 92 µM | Potency [6] > 92 µM | outcome [7] | activity change, negative = cytotoxicity [8] 5.57% | Potency [9] | Potency [10]

C=CCOC(=O)COCCC(C)C
inactive: Potency [1] > 92 µM | Potency [2] > 92 µM | Potency [3] > 92 µM | Potency [4] > 92 µM | Potency [5] > 92 µM | Potency [6] > 92 µM | outcome [7] | activity change, negative = cytotoxicity [8] -4.01% | Potency [9] | Potency [10]

O=C1NC(=O)c2cc([N+](=O)[O-])ccc21
inactive: Potency [1] > 92 µM | Potency [2] > 92 µM | Potency [3] > 92 µM | Potency [4] > 92 µM | Potency [5] > 92 µM | Potency [6] > 92 µM | outcome [7] | activity change, negative = cytotoxicity [8] -3.32% | Potency [9]

O=C(O)c1cccc([N+](=O)[O-])c1
inactive: Potency [1] > 92 µM | Potency [2] > 92 µM | Potency [3] > 92 µM | Potency [4] > 92 µM | Potency [5] > 92 µM | Potency [6] > 92 µM | outcome [7] | activity change, negative = cytotoxicity [8] -0.379% | Potency [9]

CCOc1ccccc1N
inactive: Potency [1] > 92 µM | Potency [2] > 92 µM | Potency [3] > 92 µM | Potency [4] > 92 µM | Potency [5] > 92 µM | Potency [6] > 92 µM | outcome [7] | activity change, negative = cytotoxicity [8] 1.87% | Potency [9] | Potency [10]

CSc1ccc(C=O)cc1
inactive: Potency [1] > 92 µM | Potency [2] > 92 µM | Potency [3] > 92 µM | Potency [4] > 92 µM | Potency [5] > 92 µM | Potency [6] > 92 µM | outcome [7] | activity change, negative = cytotoxicity [8] 0.565% | Potency [9]

CC(=O)C1(C)CC2=C(CCCC2(C)C)CC1C (centres undefined)
inactive: Potency [1] > 92 µM | Potency [2] > 92 µM | Potency [3] > 92 µM | Potency [4] > 92 µM | Potency [5] > 92 µM | Potency [6] > 92 µM | outcome [7] | activity change, negative = cytotoxicity [8] -8.12% | Potency [9] | Potency [10]

From PubChem BioAssay (NCATS)
